Laboratory results as given in PubChem BioAssay.
Active and inactive are the calls of the source. Unless noted, no rule for the calls is given here.

Key:
[1] = anti-His antibody binders, primary screen, artefact control for SMM control protein annotation, biochemical, small-molecule microarray, 635 nm fluorescence (AID 1128); settings: anti-His Alexa647 antibody binding, higher = more signal;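 also: score merges feature fluorescence with signal-to-noise for each printed compound spot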
[2] = system: Human papillomavirus type 1a E7 protein (residues 1-88); assay: HPV1a E7 small-molecule binders, primary screen, biochemical, small-molecule microarray, residues 1-88, 635 nm (AID 1129); settings: small-molecule microarray binding, fluorescence 635 nm; higher = more signal
[3] = biological target: Focal adhesion kinase 1 (Homo sapiens) (UniProt Q05397); assay: small-molecule microarray binders of FAK, primary screen, biochemical, 635/667 nm fluorescence, BSA, DTT (AID 1130); settings: PTK2 binding, 635 nm fluorescence, higher = more signal;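 also: composite of spot emission at 667 nm and signal to noise over triplicate slides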
[4] = system: Fibrinogen (Alexa647-labelled); assay: fibrinogen binders on compound microarrays, profiling panel, artefact control for SMM control-protein annotation, biochemical, small-molecule microarray, 635/667 nm fluorescence (AID 1131); settings: fibrinogen-A647 binding fluorescence, higher = more signal;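 also: z-score merges 667 nm fluorescence with per-spot signal-to-noise over triplicate slides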
[5] = biological target: Follistatin (Homo sapiens) (UniProt P19883); assay: follistatin binders on small-molecule microarrays, primary screen, biochemical, small-molecule microarray, 635/667 nm fluorescence (AID 1132); settings: FST binding, 635 nm fluorescence, higher = more signal
[6] = biological target: Fibroblast growth factor 2 (Homo sapiens) (UniProt P09038); assay: FGF2 binders on small-molecule microarrays, primary screen, biochemical, small-molecule microarray, 635/667 nm fluorescence (AID 1133); settings: small-molecule microarray binding, FGF2, fluorescence 635/667; higher = more signal
[7] = mitochondrial membrane potential change in A549 cells, profiling panel, cell-based, JC-1 fluorescence, basal, 24 h, 100 nL (AID 1138); settings: higher = more signal;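 also: A549 lung adenocarcinoma cells under basal conditions with no added stimulus; test concentration not given here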
Lefty1 = Lefty1 binders on small-molecule microarrays, primary screen, biochemical, small-molecule microarray, 635/667 nm fluorescence (AID 1139); settings: small-molecule microarray binding, fluorescence 635/667; higher = more signal
[8] = system: wheat germ agglutinin (Triticum aestivum), Alexa647-labelled; assay: wheat germ agglutinin binders on compound microarrays, profiling panel, artefact control for SMM control-protein annotation, biochemical, small-molecule microarray, 635/667 nm fluorescence (AID 1140); settings: WGA-A647 binding, 635 nm fluorescence, higher = more signal;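 also: score merges 667 nm feature emission with signal to noise over triplicate slides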
[9] = biological target: Luciferin 4-monooxygenase (Photinus pyralis) (UniProt P08659); assay: firefly luciferase enzyme inhibitors, primary screen, biochemical, luminescence, purified enzyme, 2006 set (AID 1141); settings: SteadyGlo luminescence, 30 min, higher = more signal, called active from +8 up or from −8 down;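 also: cell-free assay with purified firefly luciferase at 100 ng per well in PBS; test concentration not given here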
[10] = system: Wnt5a (protein binding on small-molecule microarray); assay: Wnt5a binders on small-molecule microarray, primary screen, biophysical, 635/667 nm fluorescence (AID 1142); settings: 635 nm fluorescence, higher = more signal;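 also: fluorescence read at 667 nm with signal to noise per printed feature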
[11] = cell viability in Huh7 cells, primary screen, cytotoxicity control for HCV replication inhibitor project, CellTiter-Glo luminescence, basal, 48 h (AID 1143); settings: Huh7 HCV replicon, higher = more signal, called active from +8 up or from −8 down;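 also: Huh7 hepatoma cells carrying a hepatitis C replication reporter with no stimulus; test concentration not given here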
[12] = P. aeruginosa biofilm formation inhibitors, primary screen, PAO1 strain, BacTiter-Glo luminescence, LB-PBS (AID 1144); settings: 12 h, higher = more signal
[13] = CREB reporter modulators without forskolin, primary screen, cell-based, PC12, CRE-LacZ reporter, unstimulated (AID 1145); settings: no forskolin, luminescence, 4.5 h, higher = more signal, called active from +8 up or from −8 down
[14] = CREB reporter modulators under forskolin, primary screen, cell-based, PC12, CRE-LacZ reporter, forskolin-stimulated (AID 1146); settings: luminescence, 4.5 h, higher = more signal, called active from +8 up or from −8 down;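 also: PC12 cells with 6xCRE LacZ reporter stimulated by forskolin 10 µM; beta-galactosidase reporter signal reflecting CREB driven transcription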
[15] = biological target: Streptavidin (Streptomyces avidinii) (UniProt P22629); assay: streptavidin binders on small-molecule microarray, primary screen, artefact control for SMM compound annotation, biophysical, 635/667 nm fluorescence (AID 1147); settings: streptavidin binding, higher = more signal;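 also: signal reflects streptavidin binding to arrayed compounds as a control protein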
[16] = small-molecule binders of probe aInhba, primary screen, biochemical, small-molecule microarray, 635/667 nm fluorescence (AID 1148); settings: higher = more signal;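 also: score merges 667nm spot fluorescence with signal-to-noise for antibody binding to printed compounds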
Torsin-1A (Homo sapiens) [17] = biological target: Torsin-1A (Homo sapiens) (UniProt O14656); assay: torsin A binders from cell lysate, primary screen, small-molecule microarray, wild-type, 635/667 nm (AID 1149); settings: COS7 hTOR1A-WT lysate, 635 nm fluorescence, higher = more signal
Torsin-1A (Homo sapiens) [18] = biological target: Torsin-1A (Homo sapiens) (UniProt O14656); assay: small-molecule binders of mutant TOR1A in lysate, primary screen, cell lysate, small-molecule microarray, COS7 lysate, 635/667 nm fluorescence (AID 1150); settings: COS7 hTOR1A mutant lysate, 635 nm fluorescence, higher = more signal;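 also: score pools 667 nm emission and signal to noise measuring lysate protein binding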
[19] = system: Sonic hedgehog protein (Shh); assay: small-molecule binders of Shh protein, primary screen, biochemical, small-molecule microarray, 635/667 nm fluorescence (AID 1151); settings: small-molecule microarray binding, 635 nm fluorescence; higher = more signal;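 also: Shh protein binding to compounds spotted on small-molecule microarray slides; score combines spot fluorescence intensity with signal-to-noise across triplicate slides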

Chain of Fibroblast growth factor 2 (Homo sapiens) (P09038 whole entry, looked up): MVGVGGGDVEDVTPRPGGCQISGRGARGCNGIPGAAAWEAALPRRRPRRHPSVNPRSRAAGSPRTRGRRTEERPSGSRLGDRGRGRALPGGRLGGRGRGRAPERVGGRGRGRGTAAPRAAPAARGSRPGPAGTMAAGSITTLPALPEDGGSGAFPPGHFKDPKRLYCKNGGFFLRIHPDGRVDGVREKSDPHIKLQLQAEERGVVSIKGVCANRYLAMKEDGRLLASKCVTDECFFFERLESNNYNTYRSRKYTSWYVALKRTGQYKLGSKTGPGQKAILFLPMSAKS
Chain of Torsin-1A (Homo sapiens) (O14656 whole entry, looked up): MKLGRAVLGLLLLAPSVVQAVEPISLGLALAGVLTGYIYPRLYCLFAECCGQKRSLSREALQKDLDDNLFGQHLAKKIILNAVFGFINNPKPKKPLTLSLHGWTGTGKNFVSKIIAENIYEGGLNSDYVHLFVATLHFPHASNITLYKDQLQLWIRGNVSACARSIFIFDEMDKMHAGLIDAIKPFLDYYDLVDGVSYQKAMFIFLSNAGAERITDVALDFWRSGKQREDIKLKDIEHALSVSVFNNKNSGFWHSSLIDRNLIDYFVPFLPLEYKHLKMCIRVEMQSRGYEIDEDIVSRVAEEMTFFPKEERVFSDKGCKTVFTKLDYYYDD
Chain of Streptavidin (Streptomyces avidinii) (P22629 whole entry, looked up): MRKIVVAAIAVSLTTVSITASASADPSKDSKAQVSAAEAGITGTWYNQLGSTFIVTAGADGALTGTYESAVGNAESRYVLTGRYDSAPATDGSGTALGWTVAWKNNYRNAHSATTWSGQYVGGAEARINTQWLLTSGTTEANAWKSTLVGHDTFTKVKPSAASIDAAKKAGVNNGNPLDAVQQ
Chain of Focal adhesion kinase 1 (Homo sapiens) (Q05397 whole entry, looked up): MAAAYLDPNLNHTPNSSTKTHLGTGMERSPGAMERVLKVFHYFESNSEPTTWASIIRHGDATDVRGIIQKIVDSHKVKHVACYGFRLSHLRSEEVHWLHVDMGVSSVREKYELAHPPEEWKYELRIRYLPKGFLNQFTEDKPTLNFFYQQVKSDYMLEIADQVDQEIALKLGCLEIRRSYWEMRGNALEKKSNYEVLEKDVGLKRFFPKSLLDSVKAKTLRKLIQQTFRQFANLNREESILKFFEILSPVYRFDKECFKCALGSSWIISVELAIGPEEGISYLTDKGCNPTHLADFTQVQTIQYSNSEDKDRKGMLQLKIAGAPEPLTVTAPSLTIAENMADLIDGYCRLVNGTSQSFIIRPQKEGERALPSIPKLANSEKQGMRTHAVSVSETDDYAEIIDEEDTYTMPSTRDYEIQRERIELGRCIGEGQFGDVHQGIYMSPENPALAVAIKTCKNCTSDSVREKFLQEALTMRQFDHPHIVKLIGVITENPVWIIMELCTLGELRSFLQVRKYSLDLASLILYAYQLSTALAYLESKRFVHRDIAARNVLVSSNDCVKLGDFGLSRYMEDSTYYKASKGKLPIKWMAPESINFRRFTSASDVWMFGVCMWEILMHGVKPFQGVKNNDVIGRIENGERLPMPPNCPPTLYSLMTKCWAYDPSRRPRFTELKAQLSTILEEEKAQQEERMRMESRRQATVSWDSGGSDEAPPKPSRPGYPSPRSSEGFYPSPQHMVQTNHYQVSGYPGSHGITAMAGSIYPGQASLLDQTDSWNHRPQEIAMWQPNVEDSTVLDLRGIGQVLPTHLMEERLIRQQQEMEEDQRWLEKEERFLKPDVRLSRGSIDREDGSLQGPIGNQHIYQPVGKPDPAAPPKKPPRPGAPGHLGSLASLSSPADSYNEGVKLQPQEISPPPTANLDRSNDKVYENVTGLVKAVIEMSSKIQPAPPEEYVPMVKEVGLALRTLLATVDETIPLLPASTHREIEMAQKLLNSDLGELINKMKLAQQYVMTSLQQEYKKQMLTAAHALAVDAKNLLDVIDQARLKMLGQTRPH
Chain of Luciferin 4-monooxygenase (Photinus pyralis) (P08659 whole entry, looked up): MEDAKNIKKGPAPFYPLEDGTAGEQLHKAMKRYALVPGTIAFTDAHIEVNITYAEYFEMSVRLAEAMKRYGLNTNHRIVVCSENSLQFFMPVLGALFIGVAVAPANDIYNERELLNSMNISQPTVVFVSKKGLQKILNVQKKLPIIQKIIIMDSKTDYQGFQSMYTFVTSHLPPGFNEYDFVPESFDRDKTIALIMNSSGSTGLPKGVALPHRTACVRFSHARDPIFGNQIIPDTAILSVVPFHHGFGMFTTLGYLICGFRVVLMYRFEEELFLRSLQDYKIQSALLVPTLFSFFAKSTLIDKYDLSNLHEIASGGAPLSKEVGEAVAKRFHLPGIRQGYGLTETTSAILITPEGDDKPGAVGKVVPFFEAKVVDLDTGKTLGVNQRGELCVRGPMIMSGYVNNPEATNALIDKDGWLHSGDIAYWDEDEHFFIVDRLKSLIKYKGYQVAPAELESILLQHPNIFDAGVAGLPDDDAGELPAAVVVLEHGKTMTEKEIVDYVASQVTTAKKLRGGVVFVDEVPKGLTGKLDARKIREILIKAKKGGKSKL
Chain of Follistatin (Homo sapiens) (P19883 whole entry, looked up): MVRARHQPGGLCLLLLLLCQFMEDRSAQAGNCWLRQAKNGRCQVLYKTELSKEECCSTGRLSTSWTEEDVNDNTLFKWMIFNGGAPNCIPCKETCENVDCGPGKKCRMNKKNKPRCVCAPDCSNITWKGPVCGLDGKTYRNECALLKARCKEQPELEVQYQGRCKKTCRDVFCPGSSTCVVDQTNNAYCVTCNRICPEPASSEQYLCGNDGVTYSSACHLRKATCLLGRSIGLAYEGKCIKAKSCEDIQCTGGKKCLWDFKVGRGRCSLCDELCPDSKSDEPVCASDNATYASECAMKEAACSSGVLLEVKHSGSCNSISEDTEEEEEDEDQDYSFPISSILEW

| Compound | composite z-score [1] | composite z-score [2] | composite z-score [3] | composite z-score [4] | composite z-score [5] | composite z-score [6] | z-score [7] | composite z-score (Lefty1) | composite z-score [8] | z-score [9] | composite z-score [10] | z-score [11] | z-score [12] | z-score [13] | z-score [14] | composite z-score [15] | composite z-score [16] | composite z-score (Torsin-1A (Homo sapiens) [17]) | composite z-score (Torsin-1A (Homo sapiens) [18]) | composite z-score [19] |
| --- | --- | --- | --- | --- | --- | --- | --- | --- | --- | --- | --- | --- | --- | --- | --- | --- | --- | --- | --- | --- |
| COc1ccccc1CN1C(=O)c2ccccc2[C@](Cc2ccccc2I)(C(=O)NCC(F)(F)F)[C@@H]1c1ccc(CO)cc1 | 2.25 | 1.24 | 0.473 | 0.74 | 1.26 | 0.342 | -0.878 | 0.168 | 0.887 | 0.347 (inactive) | 0.431 | -2.75 (inactive) | -0.243 (inactive) | -0.735 (inactive) | 6.82 (inactive) | 1.14 | 0.189 | 1.36 | -0.103 | 0.251 |
| COc1ccccc1CN1C(=O)c2ccccc2[C@@]2(Cc3ccccc3N(CC(F)(F)F)C2=O)[C@@H]1c1ccc(CO)cc1 | -0.0478 | 0.232 | 0.205 | 0.049 | 0.666 | 0.731 | -0.0896 | 0.292 | -0.0716 | 0.962 (inactive) | 0.0586 | 0.338 (inactive) | 0.126 (inactive) | 1.24 (inactive) | -0.173 (inactive) | 0.276 | 0.173 | -0.116 | -0.33 | 0.53 |
| NCCCCCCNC(=O)[C@@H]1C[C@@H]2C(=O)N[C@@H](CCCCN)C(=O)N2[C@@H]1c1cccc(OCCO)c1 | 1.24 | 1.12 | 1.21 | -0.0787 | 0.877 | 0.485 | 0.81 | 1.4 | 0.641 | 0.507 (inactive) | 0.57 | 0.0957 (inactive) | -0.537 (inactive) | -0.26 (inactive) | -0.119 (inactive) | 0.125 | 0.094 | -0.324 | 1.2 | 1.5 |
| CC=CC(O)C1C=CC2C(=O)N(c3ccccc3)C(=O)C2N1Nc1ccccc1F (stereo not given) | 0.817 | 0.217 | 0.451 | -1.06 | 0.0954 | -0.189 | -1.05 | -0.844 | 0.0224 | 0.597 (inactive) | 0.713 | -0.118 (inactive) | 0.103 (inactive) | 0.481 (inactive) | 1.23 (inactive) | -0.0607 | 0.572 | 0.804 | 0.42 | -0.371 |
| COCCCNC(=O)[C@]1(CCS(=O)(=O)c2ccccc2)N=C(c2ccc(OCCCO)cc2)O[C@@H]1c1ccccc1N=[N+]=[N-] | 2.09 | 1.22 | -0.0436 | 0.996 | 0.794 | -0.138 | 0.789 | -0.279 | 1.13 | -10.1 (active) | 1.02 | -2.78 (inactive) | 2.09 (inactive) | 0.297 (inactive) | -1.27 (inactive) | 1.31 | -0.0907 | 0.602 | 0.441 | -0.498 |
| COCCOC(=O)N1C(=O)[C@@]2(c3cc(C#CC4=CCCCC4)ccc31)[C@H](c1ccc(O)cc1)N1[C@H](c3ccccc3)[C@H](c3ccccc3)OC(=O)[C@H]1[C@@H]2C(=O)N1CCN(c2ncccn2)CC1 | -0.849 | -1.1 | -0.415 | -0.805 | -1.02 | -0.958 | 0.381 | -1.14 | -0.649 | 1.18 (inactive) | -0.299 | 0.498 (inactive) | -0.572 (inactive) | -0.467 (inactive) | -0.0588 (inactive) | -1.34 | -0.152 | -0.692 | -1.27 | -0.589 |
| COc1ccc(CCNC(=O)[C@@H]2c3ccccc3C(=O)N(Cc3cc(C(F)(F)F)cc(C(F)(F)F)c3)[C@H]2c2ccc(CO)cc2)cc1 | 2.15 | 0.102 | -0.152 | 0.629 | 0.255 | -0.258 | 1.95 | -0.297 | 0.985 | -1.16 (inactive) | 0.822 | -1.41 (inactive) | 0.703 (inactive) | 0.441 (inactive) | 0.632 (inactive) | 0.915 | -0.016 | -0.498 | -0.181 | 0.355 |
| C#CCN([C@@H](Cc1ccc(O)cc1)C(=O)OC)[C@@H](/C=C/C1CC1)[C@H](O)Cc1ccccc1 | 0.241 | -0.968 | -0.0524 | -0.519 | 0.814 | -0.0354 | -1.6 | 0.618 | -0.55 | -0.0396 (inactive) | -0.595 | -5.26 (inactive) | 0.709 (inactive) | 16.1 (active) | 1.17 (inactive) | -0.492 | -0.128 | -0.541 | -0.12 | 0.825 |
| CN1C(=O)C2C=CC(C(O)COCc3ccccc3)N(N(c3ccccc3)c3ccccc3)C2C1=O (stereo not given) | 0.087 | 1.19 | 0.75 | 0.56 | 0.265 | -0.483 | 1.12 | 0.216 | 0.508 | -1.06 (inactive) | 0.124 | -0.423 (inactive) | -0.761 (inactive) | -0.326 (inactive) | -0.637 (inactive) | 0.369 | 0.0464 | 0.346 | 0.231 | -0.386 |
